Results filed as inconclusive are left out. The source made the active and inactive calls. Calls come from the whole dose curve; as a rule, active = well fitted curve in the direction sought with a large enough effect; inconclusive = small, poorly fitted or top-dose-only effect, or another doubt; inactive = no such curve, though single readings can be large; an effect the other way counts as inactive or inconclusive. Numbered stars: 1 amine (or outer) side, 2 acyl side, 3 side chain; on linkers, the order of the positions; unused ones are H or OH. Bridge positions count the residues as written; N and C are the ends. Square brackets hold non-standard residues; d marks the D form. Peptide text beside a SMILES is read from it. I, II: the chains in the order shown. Actinocin(9to1) = Cc1c2oc3c(C)ccc(C(=O)[*:1])c3nc-2c(C(=O)[*:2])c(N)c1=O; NMeV = CN[C@H](C(=O)O)C(C)C; Sar = CNCC(=O)O
How the values were obtained:
[1] = qHTS of pediatric cancer cell lines to identify multiple opportunities for drug repurposing: Primary screen for control Hh wild type fibroblast cells (AID 1347106); note: nearly all actives have a fitted effect of over 55% in size; note: potency is the fitted concentration of half-maximal effect
Outline: (§1)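 Cells (500-1,000/well) in growth media were settled 5 h at 37 degrees C, then given compounds for 48 h. Viability was read as CellTiter-Glo luminescence. Primary runs used MIPE at 11 points (0.78 nM-46 µM) and NPC at 8 points (0.59 nM-46 µM); follow-ups used 11 points.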

[2] = qHTS of pediatric cancer cell lines to identify multiple opportunities for drug repurposing: Primary screen for Rh30 cells (AID 1347107); note: series mostly up to about 46 µM; nearly all actives have a fitted effect of over 75% in size
Outline: as §1

[3] = qHTS of pediatric cancer cell lines to identify multiple opportunities for drug repurposing: Primary screen for Rh41 cells (AID 1347108); note: nearly all actives have a fitted effect of over 70% in size; note: potency is the fitted concentration of half-maximal effect
Outline: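 CRCs from 8- or 11-point titrations (lowest final 0.59 nM NPC, 0.78 nM MIPE). Cell viability: CellTiter-Glo after 48 h incubation, 15 min room-temperature development, luminescence imaging.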

[4] = qHTS of pediatric cancer cell lines to identify multiple opportunities for drug repurposing: Confirmatory screen for SK-N-MC cells (AID 1347111);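 note: potency is the fitted concentration of half-maximal effect; cells exposed to compound for 48 h before the readout; nearly all actives have a fitted effect of over 70% in size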
Outline: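 Metabolically active cells were quantified by ATP-dependent luminescence (CellTiter-Glo, 15 min at room temperature) following 48 h treatment. Cells had been plated at 500-1,000 per well and settled for 5 h beforehand.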

[5] = qHTS of pediatric cancer cell lines to identify multiple opportunities for drug repurposing: Confirmatory screen for BT-12 cells (AID 1347112); note: nearly all actives have a fitted effect of over 55% in size; note: potency is the fitted concentration of half-maximal effect
Outline: as §1

[6] = qHTS of pediatric cancer cell lines to identify multiple opportunities for drug repurposing: Confirmatory screen for SJ-GBM2 cells (AID 1347116); note: nearly all actives have a fitted effect of over 60% in size; note: potency is the fitted concentration of half-maximal effect
Outline: (§2)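 Viability measured as metabolically active cells via CellTiter-Glo luminescence following 48 hours of compound exposure, 11-point dilutions in confirmatory testing. 500-1,000 cells/well plated 5 hours before dosing; controls were DMSO and 2.3 µM bortezomib.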

[7] = qHTS of pediatric cancer cell lines to identify multiple opportunities for drug repurposing: Confirmatory screen for A673 cells (AID 1347110);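 note: cells exposed to compound for 48 h before the viability read; nearly all actives have a fitted effect of over 65% in size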; note: potency is the fitted concentration of half-maximal effect
Outline: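 Concentration-response curves came straight from titrations: 11 points (0.78 nM to 46 µM) for MIPE and several concentrations (0.59 nM to 46 µM) for NPC in primary, 11 points in follow-up. Readout: ATP luminescence at 48 h.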

[8] = qHTS of pediatric cancer cell lines to identify multiple opportunities for drug repurposing: Confirmatory screen for LAN-5 cells (AID 1347113); note: nearly all actives have a fitted effect of over 65% in size; note: potency is the fitted concentration of half-maximal effect
Outline: as §1

[9] = qHTS of pediatric cancer cell lines to identify multiple opportunities for drug repurposing: Confirmatory screen for NB1643 cells (AID 1347109); note: nearly all actives have a fitted effect of over 45% in size; note: potency is the fitted concentration of half-maximal effect
Outline: as §1

[10] = qHTS of pediatric cancer cell lines to identify multiple opportunities for drug repurposing: Confirmatory screen for DAOY cells (AID 1347114); note: nearly all actives have a fitted effect of over 65% in size; note: potency is the fitted concentration of half-maximal effect
Outline: as §2

Measured: Potency

CC(=O)Oc1ccc2c(c1)CC[C@@H]1[C@@H]2CC[C@]2(C)[C@@H](O)CC[C@@H]12
inactive: [1] | [2] | [3] | [5] | [6]
active: [4] 6.57 µM

CC(=O)[C@H]1CC[C@H]2[C@@H]3C[C@H](C)C4=CC(=O)CC[C@]4(C)[C@H]3[C@@H](O)C[C@]12C
not listed: [4] | [9] | [10]
inactive: all other assays above

C[C@@H]1C[C@H]2[C@@H]3CCC4=CC(=O)C=C[C@]4(C)[C@@]3(F)[C@@H](O)C[C@]2(C)[C@H]1C(=O)CO
not listed: [4]
inactive: all other assays above

CC1(C)O[C@@H]2C[C@H]3[C@@H]4C[C@H](F)C5=CC(=O)CC[C@]5(C)[C@H]4[C@@H](O)C[C@]3(C)[C@]2(C(=O)CO)O1
not listed: [4]
inactive: all other assays above

C=C1C[C@H]2[C@@H]3C=C(C)C4=CC(=O)CC[C@]4(C)[C@H]3CC[C@]2(C)[C@@]1(OC(C)=O)C(C)=O
active: [4] 2.61 µM
not listed: [5] | [7] | [10]
inactive: all other assays above

Cc1c2oc3c(C)ccc(C(=O)N[C@@H]4C(=O)N[C@H](C(C)C)C(=O)N5CCC[C@H]5C(=O)N(C)CC(=O)N(C)[C@@H](C(C)C)C(=O)O[C@@H]4C)c3nc-2c(C(=O)N[C@@H]2C(=O)N[C@H](C(C)C)C(=O)N3CCC[C@H]3C(=O)N(C)CC(=O)N(C)[C@@H](C(C)C)C(=O)O[C@@H]2C)c(N)c1=O (I: T[dV]P[Sar][NMeV] / II: T[dV]P[Sar][NMeV]; ester I:1-I:C, II:1-II:C; linker I:N-II:N via Actinocin(9to1))
active: [7] 0.0131 µM | [4] 0.0052 µM | [5] 0.0208 µM | [8] 0.0023 µM | [10] 0.0261 µM | [6] 0.0261 µM
inactive: [2] | [9]

CCN1CCN(c2cc3c(cc2F)c(=O)c(C(=O)O)cn3C2CC2)CC1
inactive: [2] | [3]

C[C@]12CCC(=O)C=C1CC[C@H]1[C@@H]3CC[C@](O)(C(=O)CO)[C@@]3(C)C[C@H](O)[C@@]12F
not listed: [4] | [5]
inactive: all other assays above

C[C@@H]1C[C@H]2[C@@H]3C[C@H](F)C4=CC(=O)C(Cl)=C[C@]4(C)[C@@]3(F)[C@@H](O)C[C@]2(C)[C@@]1(O)C(=O)CO
inactive: [1] | [2] | [3] | [7] | [10]

CCCCCCCCCCOCC(O)CN (stereo not drawn)
inactive: [2]

CC1(C)O[C@@H]2C[C@H]3[C@@H]4CCC5=CC(=O)CC[C@]5(C)[C@@]4(F)[C@@H](O)C[C@]3(C)[C@]2(C(=O)CCl)O1
not listed: [4] | [8]
inactive: all other assays above

CCCCCCC[N+](CC)(CC)CCCCc1ccc(Cl)cc1
active: [3] 15 µM | [9] 14.7 µM | [7] 3.69 µM | [4] 9.27 µM | [5] 8.27 µM | [8] 8.27 µM
inactive: [1] | [10]

COc1cccc2c1C(=O)c1c(O)c3c(c(O)c1C2=O)C[C@@](O)(C(=O)CO)C[C@@H]3O[C@H]1C[C@H](N)[C@H](O)[C@H](C)O1
active: [1] 1.68 µM | [3] 1.68 µM | [7] 0.928 µM | [4] 0.293 µM | [5] 4.65 µM | [8] 1.04 µM | [10] 9.27 µM | [6] 2.61 µM
inactive: [2]

CC(C)(C)CC(C)(C)c1ccc(OCCOCC[N+](C)(C)Cc2ccccc2)cc1
active: [3] 16.8 µM

Source: PubChem BioAssay (NCATS)
